Our source for the growth values is PubChem BioAssay (NCI).

This is part of a sample that, as a whole, favours compounds with a hit. Of some 83,000 tested, about 20% had one in any assay.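 Values shown are percent growth following 48 h exposure of cells in 96-well plates to a single concentration of compound; below 10 was considered active.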 A number with no mark means an inactive call. Calls of active or inactive are those of the source.

Assay in all cases: NCI-60 one-dose screen, 48 h (100 = growth as untreated, 0 = no growth, -100 = all killed)
What all share (settings): 10 µM unless noted

Test [1] deals with SR leukemia.
For test [2], the system named is RPMI-8226 leukemia.
Test [3] deals with OVCAR-8 ovarian.
The test system of test [4] is OVCAR-5 ovarian.
Test [5] has as its system OVCAR-4 ovarian.
Test [6] deals with SK-OV-3 ovarian.
For test [7], the system named is IGROV1 ovarian.
Test [8] relates to OVCAR-3 ovarian.
The subject of test [9] is HS 578T breast.
Test [10] has as its system NCI/ADR-RES ovarian.
The test system of test [11] is T-47D breast.
Test [12] deals with MDA-MB-435 melanoma.
In test [13] the test system is SW-620 colon.
For test [14], the system named is MCF7 breast.
Test [15] has as its system HCT-116 colon.
Test [16] concerns KM12 colon.
The test system of test [17] is HCC-2998 colon.
In test [18] the test system is BT-549 breast.

In the case of `N#Cc1c(-c2ccc(O)cc2)c2c(N)nn(-c3ccccc3)c2[nH]c1=O`, the growth in [1] is 115%; in test [2], 101%; in test [3], 105%; in [4], 105%; in [5], 113%; in [6] it was 102%. Also, the growth in test [7] was 93%; in [8] it was 110%; in test [9], 104%; in [10], 102%; in [11], 112%; in test [12] it was 108%. Besides, the growth was 102% in test [13], 101% in test [14], 108% in test [15] and 102% in [16].

Take `CN(C)c1ccc(N=C2C=CC(=O)C=C2)cc1`: the growth in test [1] is 25.9%; in test [2], 61.1%; in test [3] it was 81.7%; in test [4], 120%; in [5] it was 70.4%; in test [6], 99.7%. In addition, the growth was 96.5% in [7]; -14.8% (active) in [8]; 72.5% in test [9]; 90.8% in test [10]; 60.6% in test [11]; 74.5% in test [12]. The growth in test [15] is 74.3%; in test [17], 94.3%; in test [16], 97.1%.

On to `Cc1cc(Cl)nc(N(CCNc2ccnc3cc(Cl)ccc23)Cc2ccco2)n1`, for which the growth in test [1] is -3.12% (active); in [2], -30.7% (active); in test [3] it was 45.3%; in [4], 80.5%; in test [5], 53.1%; in test [6], 123%. Further, the growth in [7] was 38.3%; in test [8] it was -41.2% (active); in [9] it was 79.2%; in test [10], 44.5%; in test [11] it was -14.7% (active); in [12], 41.9%. Moreover, the growth in [13] is 28%; in test [14], 22.7%; in test [15] it was 13.6%; in test [17] it was 91.1%; in [16], 59.5%.

Take `CC(=O)NC1=C(C#N)C(c2ccccc2Cl)c2c(ccc3ccccc23)O1` (configuration not stated): the growth was 37.1% in [1]; 55.5% in test [2]; 82% in [3]; 86.3% in [4]; 88.8% in test [5]; 85% in test [6]. Besides, the growth in test [7] was 46.1%; in test [8], 41.2%; in [9] it was 74.9%; in [11], 62.5%; in test [18], 50%; in [12] it was -11.2% (active). The growth in test [13] was 43%; in [14], 42.1%; in test [15] it was 47.5%; in test [17], 85.4%; in [16], 51.2%.

For the compound `Nc1c(C(=O)Nc2cccc(Cl)c2)sc2ncc(Cl)cc12`, the growth is 66.3% in test [1]; 75% in [2]; 81.9% in test [3]; 88.8% in test [4]; -4.92% (active) in test [5]; 81% in [6]. Further, the growth in [7] was 79.5%; in test [8] it was 71.4%; in test [11] it was 49.6%; in test [18] it was 68.8%; in test [12], 77.5%; in [13], 66.6%. Also, the growth in test [14] is 84%; in test [15], 19.6%; in test [17], 78.2%; in [16] it was 63.3%.

In the case of `C/C(=N\Nc1ccc2ccccc2n1)c1ccccn1`, the growth in test [1] was 6.18% (active); in test [2] it was 1.84% (active); in test [3] it was 6.43% (active); in [4], 24%; in test [5], 21.2%; in test [6] it was 24.7%. Also, the growth in [7] is -2.71% (active); in [8], 8.54% (active); in test [9], 49%; in test [11], 19.8%; in test [18], 20.3%; in test [12], 3.21% (active). Further, the growth in [14] was 8.28% (active); in [15], -12% (active); in test [17] it was 18.1%; in test [16], 6.76% (active).

As to `Cc1ccc(-c2ccc(Nc3ccccc3)nn2)cc1S(N)(=O)=O`, the growth in test [1] was 23.6%; in test [2], 86.1%; in test [3], 94.1%; in test [4], 101%; in test [5], 94.7%; in [6] it was 100%. Moreover, the growth in test [7] is 97.3%; in test [8], 94.6%; in test [11], 84.2%; in [18], 80.6%; in test [12], 8.3% (active); in test [13], 51.7%. The growth was 78.1% in test [14], 79% in test [15], 59.8% in test [17] and 39.3% in [16].

`Fc1ccc2c(c1)c(-c1nc(-c3c[nH]c4ncccc34)cs1)cn2CCCN1CCCCC1`: the growth was -34.7% (active) in test [1]; -21.1% (active) in test [2]; 76.9% in test [3]; 88.3% in [4]; 70.6% in test [5]; 94.4% in test [6]. Further, the growth in [7] was 45.7%; in test [8] it was 61.7%; in test [9], 75.1%; in test [11], 67.5%; in test [18] it was 88.8%; in test [12], -20% (active). Also, the growth in test [13] was -34.9% (active); in test [14] it was 21.6%; in test [15], 45.3%; in [17] it was 98.8%; in test [16] it was 68.3%.

For the compound `COc1cc(-c2c(C#N)c(-c3cccs3)nc3c2c(-c2ccccc2)nn3-c2ccccc2)ccc1O`, the growth in test [1] was 60.5%; in [2], 94.3%; in test [3], 84.2%; in test [4], 95.4%; in test [5] it was 83.5%; in test [6], 82.7%. For the same compound, the growth was 91.3% in [7]; 101% in test [8]; 78.6% in [9]; 56.8% in [11]; 101% in test [18]; 74.8% in test [12]. In addition, the growth was 88% in test [13]; 76.4% in [14]; 56.8% in [15]; 99.6% in test [17]; 78.4% in [16].
